# Bioassay records (PubChem)
# This is a sample that favours compounds with a hit; in the whole collection about 5.4% have one here.
# NR0B1 inh: inhibits human nuclear receptor DAX1. P51843. HEK293 Gal4-DAX1 luciferase reporter, luminescence. inhibition, % at 6.75 µM. actives 0.99% (n = 340,000);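 active = inhibition above the mean over all tested compounds plus 3 SD, cut at about 4.2% in these data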;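 also: 0% = DAX1-transfected cells with DMSO and 100% = empty-vector control cells with DMSO; inhibition shows as a rise in luminescence from relieved DAX1 repression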
# HSF-1 act: increases HSF-1 driven luciferase reporter signal; NIH3T3-HGL HSF-1 luciferase reporter, MG132, 8 h; 100% = twice DMSO control signal; activation, % at 9 µM; actives 1.7% (n = 300,000); AID 504408;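 active = mean replicate activation of at least 50% with a set share of replicates each reaching 50%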;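 also: 0% = median of the neutral control wells and 100% = twice that signal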
# FXN GAA850 act: increases GAA850 frataxin promoter reporter activity | AID 540364 | HEK293 lucGAA850 FXN promoter luciferase reporter, 24 h; percent of 10 µM SAHA response | actives 0.56% (n = 360,000) | activation, % at 6 µM;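 active = activation above the average of all compounds screened plus 3 SD, cutoff fixed separately per campaign, cut at about 7.5% in these data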;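 also: 0% = DMSO wells and 100% = 10 µM SAHA wells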
# HSF1 inh: HSF1 inhibition; NIH3T3-HGL HSE-luciferase, MG132-induced, luminescence 8 h; active compounds read low; activity change, negative = inhibition, % at 7.5 µM (by protocol); actives 0.77% (n = 300,000); AID 2098;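 active = more than half of replicate wells show activity change below -50%, luminescence cut by over half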;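 also: luciferase reports HSF-1 transcriptional activity via heat shock element; 0% = median of DMSO wells and -100% = zero luminescence signal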
# AHR act: activators of human aryl hydrocarbon receptor | P35869 | AHR-responsive luciferase reporter cells, luminescence | activation, % at 5 µM | actives 2.5% (n = 320,000) | AID 2796; in the data active = activation above about 47%;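 also: 0% = vehicle wells and 100% = reference agonist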
# Target sequence (P35869 whole entry, looked up): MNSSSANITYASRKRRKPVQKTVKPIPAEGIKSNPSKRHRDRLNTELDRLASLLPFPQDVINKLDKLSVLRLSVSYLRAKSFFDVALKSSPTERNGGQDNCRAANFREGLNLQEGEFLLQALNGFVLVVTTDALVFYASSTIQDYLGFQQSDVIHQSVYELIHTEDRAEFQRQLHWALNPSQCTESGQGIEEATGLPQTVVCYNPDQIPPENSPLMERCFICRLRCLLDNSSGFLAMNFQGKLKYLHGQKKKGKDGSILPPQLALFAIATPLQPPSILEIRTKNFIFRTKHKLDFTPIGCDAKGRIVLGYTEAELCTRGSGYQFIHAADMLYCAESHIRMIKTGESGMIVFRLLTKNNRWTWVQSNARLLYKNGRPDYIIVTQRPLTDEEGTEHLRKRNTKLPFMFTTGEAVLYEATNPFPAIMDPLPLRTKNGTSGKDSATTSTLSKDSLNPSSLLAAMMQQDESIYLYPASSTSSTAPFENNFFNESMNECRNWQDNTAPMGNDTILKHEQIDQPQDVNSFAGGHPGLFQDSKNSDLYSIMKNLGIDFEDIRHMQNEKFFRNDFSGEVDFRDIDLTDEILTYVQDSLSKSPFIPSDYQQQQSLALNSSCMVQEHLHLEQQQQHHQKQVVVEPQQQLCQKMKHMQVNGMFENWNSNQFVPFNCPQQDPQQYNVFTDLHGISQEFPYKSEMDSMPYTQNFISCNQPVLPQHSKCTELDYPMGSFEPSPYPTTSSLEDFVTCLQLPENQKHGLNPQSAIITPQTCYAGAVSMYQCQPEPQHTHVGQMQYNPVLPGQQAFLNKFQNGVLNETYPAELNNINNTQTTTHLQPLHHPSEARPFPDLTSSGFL
# GAA30 FXN cntr: activates GAA30 frataxin promoter, counter-screen for GAA850 activators; actives 66% (n = 1,900); activation, % at 6 µM; shares compounds with FXN GAA850 act; HEK293 lucGAA30 FXN promoter luciferase, 24 h; DMSO = 0%, 5 µM ipriflavone = 100%;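 active = mean activation above the mean of solvent-only control wells plus 3 SD, cut at about 22% in these data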;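 also: counterscreen of GAA850 promoter hits where activity marks nonselective or luminescence artifacts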
# GAA850 confirm: confirmation of GAA850 frataxin (FXN) promoter activators. activation, % at 6 µM. actives 86% (n = 1,900). shares compounds with FXN GAA850 act. HEK293 lucGAA850 FXN promoter luciferase reporter, 24 h; 100% = activation by SAHA;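 active = mean activation above a set limit taken from the primary screen, cut at about 8% in these data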;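 also: 0% = DMSO wells and 100% = 10 µM SAHA wells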
# * marks the source's active call; other numbers are inactive results; ? = inconclusive; . = no result shown.
SMILES,NR0B1 inh,HSF-1 act,FXN GAA850 act,HSF1 inh,AHR act,GAA30 FXN cntr,GAA850 confirm
O=[N+]([O-])c1cc(/C=N\O)ccc1Oc1ccc(F)cc1,-0.8,5.5,9.4*,-1.8,1.4,51.4*,25.2*
Cc1ccc(O)c(-n2nc3ccccc3n2)c1,0.7,37.1,9.2*,6.9,3.6,114.1*,34.8*
CCOC(=O)c1ccc(S(=O)(=O)N2CCN(C(=O)c3cccc(S(=O)(=O)N4CC(C)OC(C)C4)c3)CC2)cc1 (stereo unspecified),0.5,.,0.5,.,.,.,.
Cc1onc(-c2ccccc2)c1C(=O)Nc1sc2c(c1C#N)CCC2,0.4,-11.2,-7.2,-2.1,-2.7,.,.
Nc1cccc2nc3ccccc3cc12,0.2,16.7,18.6*,13.7,21.7,-13.5,101.3*
O=C(N/N=C\c1cccc(Cl)c1)c1n[nH]c2c1CCCC2,1.4,11.3,10.2*,1.7,31.7,72.6*,19.9*
Cc1ccc([N+](=O)[O-])cc1N/C=C/C(=O)c1ccco1,1.4,38.3,9.3*,11.0,17.0,27.3*,24.8*
COc1cccc(CNC2CCCC2)c1,-0.3,-7.2,-2.5,-3.8,-1.4,.,.
COc1ccc(C(=O)N=C2SC3CS(=O)(=O)CC3N2c2ccc(N(C)C)cc2)cc1OC (stereo unspecified),0.1,0.5,2.6,1.3,-3.4,.,.
Cc1ccc([C@H]2N[C@]3(CCCN(Cc4ccc(F)cc4)C3=O)[C@H]3C(=O)N(Cc4ccccc4)C(=O)[C@@H]23)cc1,3.8,.,-7.0,.,.,.,.
CC(C)(C)OC(=O)N1CCC[C@H]1C(=O)N/N=C/c1ccc2ncccc2c1,1.1,3.3,0.5,-2.0,-0.2,.,.
O=C1C=CC(O)C2(CO)OC12 (stereo unspecified),0.2,.,11.7*,.,.,-1.1,12.2*
O=C(CSC(=S)N1CCSCC1)c1ccc(Cl)cc1,3.6,-6.2,9.8*,5.1,-2.9,114.5*,41.9*
COc1ccc2sc(-c3ccc(SC)cc3)c(C#CC(C)(C)O)c2c1,-1.1,.,7.8*,.,41.0,37.3*,26.1*
CCN(CC(=O)Nc1c(F)cccc1F)C(=O)c1nc2nccc(C)n2n1,0.5,.,2.6,.,0.0,.,.
Cc1cc(Cl)n2c(nc3cc(F)c(F)cc32)c1C#N,0.1,178.8*,14.7*,110.0,.,-50.7,29.0*
CS(=O)(=O)c1ccc(C(=O)OCC(=O)Nc2cccnc2Cl)cc1[N+](=O)[O-],0.6,.,8.0*,.,1.5,31.3*,19.5*
Cc1cccc(CSc2cccc3cccnc23)c1,-1.9,288.4*,24.6*,232.4,44.6,-69.2,-13.2
Cc1c(C=NCCOCc2ccccc2)cnn1C,0.7,0.3,10.1*,-2.5,1.0,18.0,9.0*
CCCc1nnc(NC(=O)CCC(=O)N2CCN(S(=O)(=O)c3ccc(C)cc3)CC2)s1,-1.9,-2.1,-1.0,-3.1,0.2,.,.
Cc1nc(N2CCOCC2)nc(N2CCC(C)CC2)c1[N+](=O)[O-],2.3,-17.1,2.3,-3.8,18.0,.,.
CN(C)c1ccc(/C=C/C(=O)c2cc(Cl)ccc2O)cc1,0.0,13.4,3.3,14.5,33.0,.,.
CCCCCCCCNCCS(=O)(=O)NC1CCCCC1,-0.1,.,1.1,.,.,.,.
O=C(NCCCN1CCOCC1)c1cc(-c2ccc(F)cc2)on1,1.2,-20.3,9.9*,-7.1,-6.3,48.4*,18.2*
Cc1nc(N2N=C(c3ccc(Cl)cc3)CC2c2ccco2)sc1C(=O)N(C)C (stereo unspecified),0.5,16.4,10.7*,5.9,27.5,26.5*,21.9*
SMILES,NR0B1 inh,HSF-1 act,FXN GAA850 act,HSF1 inh,AHR act,GAA30 FXN cntr,GAA850 confirm
CCCN1C=CC(=CC=C(C#N)C#N)C=C1,-0.9,0.7,0.0,-3.8,7.3,.,.
N#C/C(=C\c1cccs1)C(=O)Nc1nccs1,1.9,60.0*,9.2*,23.3,15.1,105.7*,27.8*
CC(O)CNc1ncnc2cc(-c3ccc(F)cc3)sc12 (stereo unspecified),-0.6,32.7,10.3*,18.2,14.4,74.9*,30.2*
CCOc1ccc(S(=O)(=O)N(C)c2ccc(OCC(=O)NCC3CCCCC3)cc2)cc1,-1.0,.,4.0,.,4.8,.,.
Cc1ccc2c(c1)[C@H]1[C@H](CO2)[C@H](c2ccccc2)[C@]2(C)C(=O)N(Cc3ccccc3)CC(=O)N12,0.7,.,9.0*,.,-1.6,15.7,10.7*
C=CCN=c1scc(C)n1/N=C/c1ccc(O)c(O)c1,3.7,6.4,10.1*,-11.7,45.2,63.0*,27.6*
COc1cnn(-c2ccc(C)cc2)c(=O)c1SCc1ccccc1,3.1,21.4,7.9*,7.7,2.8,65.6*,24.8*
CCN(C[C@H]1N[C@@](C)(C(=O)OC)[C@H]2C(=O)N(Cc3ccccc3)C(=O)[C@@H]12)C(=O)Nc1ccc(C)cc1,0.1,.,15.7*,.,-0.2,27.8*,11.7*
CCN1CCN(C(=O)c2oc(=O)c3ccccc3c2-c2ccc(C)cc2)CC1,1.6,42.7,15.5*,14.8,0.3,7.3,3.3
Cc1nc2ccccc2c(=O)n1/N=C/c1ccc([N+](=O)[O-])o1,.,-9.3,.,5.7,3.1,.,.
CCCCN(C(=O)c1cc2c(s1)CCC2)c1c(N)n(CCC)c(=O)[nH]c1=O,-0.1,.,1.5,.,.,.,.
C=CCn1c(O)c(N=Nc2ccccc2)c2ccccc21,-0.7,-16.0,0.0,1.5,37.5,.,.
Cc1cccc2sc(NC(=O)C3CC3)nc12,-0.6,10.1,1.4,8.5,.,.,.
O=C1CC(c2ccccc2)Sc2nc3ccccc3n21 (stereo unspecified),2.6,15.0,3.4,-13.6,5.0,.,.
O=C(Nc1cccnc1Cl)c1ccc2c(Cl)c3c(nc2c1)CCC3,1.5,23.2,7.7*,9.1,.,112.7*,29.8*
O=C1/C(=C/c2ccccc2)Oc2cc(OC(=O)N3CCOCC3)ccc21,2.3,41.3,7.8*,22.8,12.1,61.6*,23.7*
CN(C(=O)COC(=O)C1(C)CC1(Cl)Cl)c1c(N)n(Cc2ccccc2)c(=O)[nH]c1=O (stereo unspecified),1.1,.,-1.1,.,0.6,.,.
O=C(Nc1ccccc1Cl)c1ccc([N+](=O)[O-])o1,-1.0,?,1.3,42.4,1.1,.,.
Fc1cccc(Cl)c1/C=N/Nc1ccccn1,0.9,35.8,6.4,21.5,41.9,.,.
COc1ccccc1C(=O)Nc1ccc2c(c1)nc1n2CCSC1,-0.3,.,8.0*,.,12.3,98.1*,26.6*
